{"source": "paper PMC7862700", "about": "“An all-to-all approach to the identification of sequence-specific readers for epigenetic DNA modifications on cytosine”"}
{"molecular_target": "T1, ETV2 (Homo sapiens, UniProt O00321 1-342)", "T1 sequence": "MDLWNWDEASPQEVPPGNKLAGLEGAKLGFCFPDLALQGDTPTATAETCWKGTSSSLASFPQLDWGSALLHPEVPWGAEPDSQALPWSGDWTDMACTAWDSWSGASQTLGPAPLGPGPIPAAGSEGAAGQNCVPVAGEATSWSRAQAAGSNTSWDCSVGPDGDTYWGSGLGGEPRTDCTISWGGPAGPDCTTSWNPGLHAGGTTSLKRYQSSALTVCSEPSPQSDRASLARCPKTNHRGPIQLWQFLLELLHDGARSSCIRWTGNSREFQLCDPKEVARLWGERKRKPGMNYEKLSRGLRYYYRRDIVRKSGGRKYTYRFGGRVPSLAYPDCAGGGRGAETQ", "assay": "DAPPL (digital affinity profiling via proximity ligation, sequencing); 10 mM Tris-HCl pH 7.5, 50 mM NaCl, 1 mM DTT, 4% glycerol, room temperature, 30 min; GST-TFs on glutathione beads, 16-mer random dsDNA library, 0.1% formaldehyde crosslink after washing; high values mean tight binding", "settings": "protein: recombinant; tags: N-terminal GST; dsDNA, one strand shown", "how_it_was_run": "(§1)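 Pools of DNA-barcoded human transcription factors, expressed in yeast as GST fusions on glutathione beads and combined with a tag-only sample, were incubated with 200 nmole of a 16-mer random double-stranded DNA library. Incubation took 30 min at room temperature in Tris/NaCl/DTT/glycerol buffer and was followed by washing, 0.1% formaldehyde crosslinking, proximity ligation (BsaI/T4 ligase, 1 h, 37 °C), PCR amplification and sequencing on an Illumina NextSeq500. Binding signal is the ratio of a hexamer's read frequency for a factor to its frequency for the tag-only sample.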"}
{"sequence": "CCAGAA", "binding signal": "1.05 fold enrichment (6-mer frequency, TF over GST control)"}
{"sequence": "TAGACA", "binding signal": "1.01 fold enrichment (6-mer frequency, TF over GST control)"}
{"sequence": "AGAATA", "binding signal": "1.07 fold enrichment (6-mer frequency, TF over GST control)"}
{"sequence": "CGAAGT", "binding signal": "1.03 fold enrichment (6-mer frequency, TF over GST control)"}
{"sequence": "ATTAGT", "binding signal": "1.12 fold enrichment (6-mer frequency, TF over GST control)"}
{"sequence": "AGGGTT", "binding signal": "1.03 fold enrichment (6-mer frequency, TF over GST control)"}
{"sequence": "GCCTGG", "binding signal": "1.19 fold enrichment (6-mer frequency, TF over GST control)"}
{"sequence": "GAATAG", "binding signal": "1.03 fold enrichment (6-mer frequency, TF over GST control)"}
{"sequence": "GATAAA", "binding signal": "1.12 fold enrichment (6-mer frequency, TF over GST control)"}
{"sequence": "GCCTAG", "binding signal": "1.08 fold enrichment (6-mer frequency, TF over GST control)"}
{"sequence": "GCGATA", "binding signal": "1.11 fold enrichment (6-mer frequency, TF over GST control)"}
{"sequence": "GAATGA", "binding signal": "1.11 fold enrichment (6-mer frequency, TF over GST control)"}
{"sequence": "CATTAG", "binding signal": "1.03 fold enrichment (6-mer frequency, TF over GST control)"}
{"molecular_target": "T2, ELF3 (Homo sapiens, UniProt P78545 1-371)", "T2 sequence": "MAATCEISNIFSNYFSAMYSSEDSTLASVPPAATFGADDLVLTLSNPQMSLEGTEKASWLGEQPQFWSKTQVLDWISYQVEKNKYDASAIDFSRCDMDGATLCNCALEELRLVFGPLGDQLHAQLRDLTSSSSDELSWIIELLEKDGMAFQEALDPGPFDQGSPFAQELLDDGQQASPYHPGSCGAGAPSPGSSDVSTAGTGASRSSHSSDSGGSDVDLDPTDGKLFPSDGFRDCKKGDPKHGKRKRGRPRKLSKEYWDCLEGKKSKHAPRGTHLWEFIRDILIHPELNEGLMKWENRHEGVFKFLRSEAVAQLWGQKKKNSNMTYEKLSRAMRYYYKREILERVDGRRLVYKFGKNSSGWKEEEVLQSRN", "assay": "DAPPL (digital affinity profiling via proximity ligation, sequencing); 10 mM Tris-HCl pH 7.5, 50 mM NaCl, 1 mM DTT, 4% glycerol, room temperature, 30 min; GST-TFs on glutathione beads, 16-mer random dsDNA library, 0.1% formaldehyde crosslink after washing; high values mean tight binding", "settings": "protein: recombinant; tags: N-terminal GST; dsDNA, one strand shown", "how_it_was_run": "as §1"}
{"sequence": "CCAGAA", "binding signal": "1.07 fold enrichment (6-mer frequency, TF over GST control)"}
{"sequence": "TAGACA", "binding signal": "1.01 fold enrichment (6-mer frequency, TF over GST control)"}
{"sequence": "AGGCTT", "binding signal": "1.11 fold enrichment (6-mer frequency, TF over GST control)"}
{"sequence": "CCAGCA", "binding signal": "1.06 fold enrichment (6-mer frequency, TF over GST control)"}
{"sequence": "CCAGCT", "binding signal": "1.04 fold enrichment (6-mer frequency, TF over GST control)"}
{"sequence": "AGAATA", "binding signal": "1.04 fold enrichment (6-mer frequency, TF over GST control)"}
{"sequence": "AGAAGA", "binding signal": "1.03 fold enrichment (6-mer frequency, TF over GST control)"}
{"sequence": "GATCAT", "binding signal": "1.05 fold enrichment (6-mer frequency, TF over GST control)"}
{"sequence": "GCGAAT", "binding signal": "1.12 fold enrichment (6-mer frequency, TF over GST control)"}
{"sequence": "AGAACC", "binding signal": "1.06 fold enrichment (6-mer frequency, TF over GST control)"}
{"sequence": "GCGATA", "binding signal": "1.02 fold enrichment (6-mer frequency, TF over GST control)"}
{"sequence": "CGAATG", "binding signal": "1.12 fold enrichment (6-mer frequency, TF over GST control)"}
{"sequence": "GAATGA", "binding signal": "1.07 fold enrichment (6-mer frequency, TF over GST control)"}
{"molecular_target": "CRX (Homo sapiens, UniProt O43186 1-299)", "sequence (O43186 whole entry)": "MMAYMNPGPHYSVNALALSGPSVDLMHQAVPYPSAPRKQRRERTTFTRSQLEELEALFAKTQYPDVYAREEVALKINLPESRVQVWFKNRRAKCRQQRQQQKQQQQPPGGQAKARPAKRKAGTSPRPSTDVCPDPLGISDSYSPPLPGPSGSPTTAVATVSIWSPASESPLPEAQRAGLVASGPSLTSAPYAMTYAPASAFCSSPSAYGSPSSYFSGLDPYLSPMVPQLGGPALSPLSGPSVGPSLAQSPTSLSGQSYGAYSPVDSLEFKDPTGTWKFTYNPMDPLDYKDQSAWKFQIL", "assay": "DAPPL (digital affinity profiling via proximity ligation, sequencing); 10 mM Tris-HCl pH 7.5, 50 mM NaCl, 1 mM DTT, 4% glycerol, room temperature, 30 min; GST-TFs on glutathione beads, 16-mer random dsDNA library, 0.1% formaldehyde crosslink after washing; high values mean tight binding", "settings": "protein: recombinant; tags: N-terminal GST; dsDNA, one strand shown", "how_it_was_run": "as §1"}
{"sequence": "AGATTA", "binding signal": "4.03 fold enrichment (6-mer frequency, TF over GST control)"}
{"sequence": "CCAGAA", "binding signal": "1.49 fold enrichment (6-mer frequency, TF over GST control)"}
{"sequence": "TAGACA", "binding signal": "1.03 fold enrichment (6-mer frequency, TF over GST control)"}
{"sequence": "AGGCTT", "binding signal": "1.74 fold enrichment (6-mer frequency, TF over GST control)"}
{"sequence": "TTGAGA", "binding signal": "1.02 fold enrichment (6-mer frequency, TF over GST control)"}
{"sequence": "TAGCGC", "binding signal": "1.03 fold enrichment (6-mer frequency, TF over GST control)"}
{"sequence": "CCAGCT", "binding signal": "1.1 fold enrichment (6-mer frequency, TF over GST control)"}
{"sequence": "AGAATA", "binding signal": "1.42 fold enrichment (6-mer frequency, TF over GST control)"}
{"sequence": "TCGAAA", "binding signal": "1.16 fold enrichment (6-mer frequency, TF over GST control)"}
{"sequence": "ATTAGT", "binding signal": "2.44 fold enrichment (6-mer frequency, TF over GST control)"}
{"sequence": "AGGGTT", "binding signal": "1.06 fold enrichment (6-mer frequency, TF over GST control)"}
{"sequence": "AGAAGA", "binding signal": "1.14 fold enrichment (6-mer frequency, TF over GST control)"}
{"sequence": "GATCAT", "binding signal": "1.48 fold enrichment (6-mer frequency, TF over GST control)"}
{"sequence": "TAGAAC", "binding signal": "1.43 fold enrichment (6-mer frequency, TF over GST control)"}
{"sequence": "ATCAGA", "binding signal": "1.25 fold enrichment (6-mer frequency, TF over GST control)"}
{"sequence": "GCGAAT", "binding signal": "1.08 fold enrichment (6-mer frequency, TF over GST control)"}
{"sequence": "GATAAA", "binding signal": "1.55 fold enrichment (6-mer frequency, TF over GST control)"}
{"sequence": "TCGGCT", "binding signal": "1.34 fold enrichment (6-mer frequency, TF over GST control)"}
{"sequence": "GCGATA", "binding signal": "1.11 fold enrichment (6-mer frequency, TF over GST control)"}
{"sequence": "TTAGTG", "binding signal": "1.89 fold enrichment (6-mer frequency, TF over GST control)"}
{"sequence": "AGATAT", "binding signal": "1.06 fold enrichment (6-mer frequency, TF over GST control)"}
{"sequence": "TCAGAA", "binding signal": "1.12 fold enrichment (6-mer frequency, TF over GST control)"}
{"sequence": "TTAGGC", "binding signal": "2.06 fold enrichment (6-mer frequency, TF over GST control)"}
{"sequence": "CATTAG", "binding signal": "1.26 fold enrichment (6-mer frequency, TF over GST control)"}
{"sequence": "GCGATC", "binding signal": "1.03 fold enrichment (6-mer frequency, TF over GST control)"}
{"sequence": "AGAACT", "binding signal": "1.02 fold enrichment (6-mer frequency, TF over GST control)"}
{"sequence": "TCGAAG", "binding signal": "1.09 fold enrichment (6-mer frequency, TF over GST control)"}
